Laboratory results as given in PubChem BioAssay AID1159580 (chemical genetic matrix, 2015).
Values joined by “and” are separate entries in the source; they are usually repeats but may differ in a detail not shown here. Identical values can stand only once. In all, about 5,500 compounds went through this assay and about 2,000 (36%) were called active. Another 18% or so got no clear call; they are omitted. Rule as the data show it: active = normalized growth mostly below about 0.91 (no sharp cut-off); inconclusive = no clear call, values can overlap the other calls; inactive = mostly above about 0.92. The list shows a part of the results.

Assay: chemical genetic growth profiling, strain panel (AID 1159580);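 also: tested at 20 µM; growth read once vehicle control cultures reached saturation at 30 °C; 1 = growth at the plate median or of vehicle wells; lower values mean less growth of the strain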
Conditions: growth OD

Measured: normalized growth

CCOC(=O)C(C)(C)Oc1ccc(Cl)cc1
inactive: S. cerevisiae deletion strains, locus YJR075W, strain HOC1, hits give low values 1.01 and 0.998 | S. cerevisiae deletion strains, locus YKL009W, strain mrt4, hits give low values 1.02 | S. cerevisiae deletion strains, locus YKL068W, hits give low values 1 | S. cerevisiae deletion strains, locus YKL085W, strain MDH1 (second series), hits give low values 1.01 | S. cerevisiae deletion strains, locus YKL085W, strain MDH1, hits give low values 1.01 | S. cerevisiae deletion strains, locus YKL160W, strain elf1, hits give low values 0.98 | S. cerevisiae deletion strains, locus YKL190W, strain CNB1, hits give low values 1.01 | S. cerevisiae deletion strains, locus YKR001C, strain vps1, hits give low values 0.975 | S. cerevisiae deletion strains, locus YKR026C, strain gcn3, hits give low values 0.974 | S. cerevisiae deletion strains, locus YKR091W, strain srl3, hits give low values 0.978 | S. cerevisiae deletion strains, locus YLL001W, strain dnm1, hits give low values 0.987 | S. cerevisiae deletion strains, locus YLL026W, hits give low values 0.97 | S. cerevisiae deletion strains, locus YLL041C, strain sdh2, hits give low values 0.983 | S. cerevisiae deletion strains, locus YLR027C, strain aat2, hits give low values 0.994 | S. cerevisiae deletion strains, locus YLR039C, strain RIC1, hits give low values 0.986 | S. cerevisiae deletion strains, locus YLR058C, strain SHM2, hits give low values 1.01 | S. cerevisiae deletion strains, locus YLR102C, strain apc9, hits give low values 0.996 | S. cerevisiae deletion strains, locus YLR113W, strain HOG1, hits give low values 0.943 | S. cerevisiae deletion strains, locus YLR221C, strain rsa3, hits give low values 0.985 | S. cerevisiae deletion strains, locus YLR258W, strain gsy2, hits give low values 0.986 | S. cerevisiae deletion strains, locus YLR262C, strain YPT6 (second series), hits give low values 0.965 | S. cerevisiae deletion strains, locus YLR262C, strain YPT6, hits give low values 0.985 | S. cerevisiae deletion strains, locus YLR268W, strain sec22, hits give low values 1 | S. cerevisiae deletion strains, locus YLR320W, strain mms22, hits give low values 0.944 | S. cerevisiae deletion strains, locus YLR330W, strain CHS5, hits give low values 1 | S. cerevisiae deletion strains, locus YLR342W, strain FKS1 (second series), hits give low values 0.988 | S. cerevisiae deletion strains, locus YLR342W, strain FKS1, hits give low values 0.981 | S. cerevisiae deletion strains, locus YLR357W, strain rsc2, hits give low values 1 | S. cerevisiae deletion strains, locus YLR370C, strain arc18, hits give low values 0.983 | S. cerevisiae deletion strains, locus YLR371W, strain rom2, hits give low values 0.971 | S. cerevisiae deletion strains, locus YLR384C, strain iki3, hits give low values 0.969 | S. cerevisiae deletion strains, locus YLR418C, strain cdc73, hits give low values 0.985 | S. cerevisiae deletion strains, locus YML016C, strain PPZ1, hits give low values 1 | S. cerevisiae deletion strains, locus YML032C, strain rad52, hits give low values 0.992 | S. cerevisiae deletion strains, locus YML120C, strain ndi1, hits give low values 0.986 | S. cerevisiae deletion strains, locus YML124C, strain tub3, hits give low values 0.998 | S. cerevisiae deletion strains, locus YMR058W, strain fet3, hits give low values 0.987 | S. cerevisiae deletion strains, locus YMR078C, strain ctf18, hits give low values 0.999 | S. cerevisiae deletion strains, locus YMR125W, strain sto1, hits give low values 0.963 | S. cerevisiae deletion strains, locus YMR129W, hits give low values 0.994 | S. cerevisiae deletion strains, locus YMR205C, strain PFK2, hits give low values 0.934 | S. cerevisiae deletion strains, locus YMR223W, strain ubp8, hits give low values 0.996 | S. cerevisiae deletion strains, locus YMR231W, strain pep5, hits give low values 0.983 | S. cerevisiae deletion strains, locus YMR307W, strain GAS1, hits give low values 0.996 | S. cerevisiae deletion strains, locus YNL067W, strain RPL9B, hits give low values 1.01 | S. cerevisiae deletion strains, locus YNL071W, strain lat1, hits give low values 0.98 | S. cerevisiae deletion strains, locus YNL128W, strain TEP1, hits give low values 1.01 | S. cerevisiae deletion strains, locus YNL175C, strain NOP13, hits give low values 1.01 | S. cerevisiae deletion strains, locus YNL183C, strain NPR1, hits give low values 0.933 | S. cerevisiae deletion strains, locus YNL197C, strain WHI3, hits give low values 1.01 | S. cerevisiae deletion strains, locus YNL209W, strain ssb2, hits give low values 0.992 | S. cerevisiae deletion strains, locus YNL224C, strain SQS1, hits give low values 0.991 | S. cerevisiae deletion strains, locus YNL233W, strain BNI4, hits give low values 0.999 | S. cerevisiae deletion strains, locus YNL248C, strain rpa49, hits give low values 0.979 | S. cerevisiae deletion strains, locus YNL250W, strain rad50, hits give low values 1.02 | S. cerevisiae deletion strains, locus YNL271C, strain bni1, hits give low values 0.997 | S. cerevisiae deletion strains, locus YNL298W, strain CLA4, hits give low values 1 | S. cerevisiae deletion strains, locus YNL307C, strain MCK1, hits give low values 1 | S. cerevisiae deletion strains, locus YNL322C, strain KRE1 (second series), hits give low values 0.973 | S. cerevisiae deletion strains, locus YNL322C, strain KRE1, hits give low values 1.01 and 1 | S. cerevisiae deletion strains, locus YNR049C, strain mso1, hits give low values 0.985 | S. cerevisiae deletion strains, locus YNR052C, strain pop2, hits give low values 1 | S. cerevisiae deletion strains, locus YOL006C, strain TOP1, hits give low values 1.01 | S. cerevisiae deletion strains, locus YOL012C, strain htz1 0.891 | S. cerevisiae deletion strains, locus YOL147C, strain pex11, hits give low values 0.988 | S. cerevisiae deletion strains, locus YOR001W, strain rrp6, hits give low values 0.976 | S. cerevisiae deletion strains, locus YOR061W, strain CKA2, hits give low values 1.01 | S. cerevisiae deletion strains, locus YOR069W, strain VPS5, hits give low values 1 | S. cerevisiae deletion strains, locus YOR070C, strain gyp1, hits give low values 0.995 | S. cerevisiae deletion strains, locus YOR080W, strain dia2, hits give low values 0.97 | S. cerevisiae deletion strains, locus YOR083W, strain WHI5 (second series), hits give low values 1.03 | S. cerevisiae deletion strains, locus YOR083W, strain WHI5, hits give low values 0.982 | S. cerevisiae deletion strains, locus YOR106W, strain vam3, hits give low values 0.999 | S. cerevisiae deletion strains, locus YOR136W, strain idh2, hits give low values 1 | S. cerevisiae deletion strains, locus YOR144C, strain elg1, hits give low values 0.995 | S. cerevisiae deletion strains, locus YOR184W, strain ser1, hits give low values 0.943 | S. cerevisiae deletion strains, locus YOR231W, strain MKK1, hits give low values 0.94 | S. cerevisiae deletion strains, locus YOR265W, strain rbl2, hits give low values 0.991 | S. cerevisiae deletion strains, locus YOR270C, strain vph1, hits give low values 0.987 | S. cerevisiae deletion strains, locus YOR290C, strain snf2, hits give low values 0.976 | S. cerevisiae deletion strains, locus YOR316C, strain cot1, hits give low values 0.997 | S. cerevisiae deletion strains, locus YPL051W, strain arl3, hits give low values 0.984 | S. cerevisiae deletion strains, locus YPL055C, strain LGE1, hits give low values 0.999 | S. cerevisiae deletion strains, locus YPL078C, strain atp4, hits give low values 0.985 | S. cerevisiae deletion strains, locus YPL106C, strain sse1, hits give low values 0.951 | S. cerevisiae deletion strains, locus YPL240C, strain hsp82, hits give low values 0.988 | S. cerevisiae deletion strains, locus YPL241C, strain CIN2, hits give low values 0.997 | S. cerevisiae deletion strains, locus YPL256C, strain CLN2, hits give low values 0.923 | S. cerevisiae deletion strains, locus YPR119W, strain clb2, hits give low values 0.993 | S. cerevisiae deletion strains, locus YPR141C, strain kar3, hits give low values 0.992 | S. cerevisiae deletion strains, locus YPR163C, strain tif3, hits give low values 0.995 | S. cerevisiae deletion strains, locus YPR167C, strain met16, hits give low values 1 | S. cerevisiae deletion strains, strain wtn01, hits give low values 0.993 | S. cerevisiae strains, strain wild type, hits give low values 1
